Data reported in PubChem BioAssay (NCI).
About 79,000 compounds went through this panel and 15% of them were active in at least one assay; those are over-represented in the sample as a whole. Values without a mark were called inactive. Calls of active or inactive are those of the source. Rule as the data show it: active = growth inhibition above about 70%; inactive = the rest.

Legend:
[1] = NCI Yeast Anticancer Drug Screen. Data for the rad50 strain (AID 155);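 also: 0% = growth of vehicle-only cultures of the same strain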; settings: S. cerevisiae rad50 strain growth inhibition; at 50.0 µM; hits give high values
Outline: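 Genetically altered yeast (DNA repair pathway); compound treatment; growth inhibition vs vehicle ctrl.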

[2] = NCI Yeast Anticancer Drug Screen. Data for the mec2-1 strain (AID 157); settings: S. cerevisiae mec2-1 strain, at 50.0 µM, hits give high values
Outline: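 Strain: mec2-1 (DNA repair/cell cycle alteration). Compound exposure, then growth measured; inhibition expressed relative to vehicle.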

[3] = NCI Yeast Anticancer Drug Screen. Data for the sgs1 mgt1 strain (AID 161);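 also: 0% = growth of cultures given vehicle only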; settings: S. cerevisiae sgs1 mgt1 strain, at 50.0 µM, hits give high values
Outline: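 Test agents were incubated with a DNA-repair-mutant yeast strain. Growth was then read and compared against vehicle-treated controls.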

[4] = NCI Yeast Anticancer Drug Screen. Data for the cln2 rad14 strain (AID 165);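 also: 0% = growth equal to vehicle treated cultures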; settings: S. cerevisiae cln2 rad14 strain, at 50.0 µM, hits give high values
Outline: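 Compounds are applied to the cln2 rad14 yeast strain, and growth is then compared with that of vehicle-treated cultures to give inhibition.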

[5] = NCI Yeast Anticancer Drug Screen. Data for the bub3 strain (AID 167); settings: S. cerevisiae bub3 mutant strain, at 50.0 µM, hits give high values
Outline: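 Yeast carrying a defined mutation is treated with each compound, and growth is compared with that of vehicle-exposed cells to give inhibition.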

[6] = NCI Yeast Anticancer Drug Screen. Data for the mlh1 rad18 strain (AID 175); settings: S. cerevisiae mlh1 rad18 strain growth inhibition; at 50.0 µM; hits give high values
Outline: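 Read-out is yeast growth inhibition, calculated against vehicle-only controls. The compound was applied to a strain engineered with DNA damage repair alterations.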

| Structure (SMILES) | growth inhibition [1] | growth inhibition [2] | growth inhibition [3] | growth inhibition [4] | growth inhibition [5] | growth inhibition [6] |
| --- | --- | --- | --- | --- | --- | --- |
| CC(=O)c1ccc2c(c1)-c1ccccc1C(=O)C2=O | -24.6% | -22.7% | 10.3% | -19.8% | -15.3% | 5.85% |
| CC1CCCCC1(O)C(C(=O)O)c1ccccc1 (configuration not stated) | -8.1% | -9.85% | 0.3% | -1.95% | -22% | -29.6% |
| O=C(Nc1nc2ncn(CCI)c2c(=O)[nH]1)c1ccccc1 | -8.3% | 6.55% | 6.1% | -1.4% | 6.7% | -14.3% |
| CC(C)(C)c1cc2c(O)c(c1)Cc1cc(C(C)(C)C)cc(c1O)Cc1cc(C(C)(C)C)cc(c1O)Cc1cc(C(C)(C)C)cc(c1O)Cc1cc(C(C)(C)C)cc(c1O)Cc1cc(C(C)(C)C)cc(c1O)Cc1cc(C(C)(C)C)cc(c1O)Cc1cc(C(C)(C)C)cc(c1O)C2 | -12.8% | 9.65% | 7.3% | 5.6% | -14% | -15.1% |
| CCCCN(CC)C(=O)C(=O)Cc1nc2ccc(C(=O)c3ccccc3)cc2[nH]c1=O | 17.3% | 2.45% | -4.2% | 17% | 4.2% | 2.4% |
| N#CC(C#N)=NNc1ccc2cn[nH]c2c1 | -11.1% | 28.2% | 2.7% | -21.1% | -39.5% | -1.95% |
| CCCCCCCCCCCCCCCCCCCOc1ccc(OCCCCCCCC)cc1 | 40.8% | -11.8% | 17.6% | -11.2% | 3.4% | 3% |
| COC1(C)CCC2(O)C(=O)OC3C(O)COC32O1 (configuration not stated) | -3.45% | -4.9% | 2.55% | -1.3% | -1.85% | -4.55% |
| c1ccc2c(c1)cnc1c3ccccc3ccc21 | 10.1% | -7.85% | -8.6% | -21.9% | 6.85% | -0.5% |
| O=C(/C=C/c1c[nH]c2ccccc12)c1ccccc1[N+](=O)[O-] | 5.45% | 9.75% | 7.55% | -7.7% | 7.6% | -7% |
| N#C/C(=C/c1cccc(Oc2ccccc2)c1)c1ccccc1 | 11.7% | -28.2% | -0.55% | -1.5% | -23.1% | -14.4% |
| CC(O)C1NC(=S)N(c2ccccc2)C1=O (configuration not stated) | 17.4% | 21% | 20.8% | -20.2% | -14.4% | 46% |
| Brc1ccc(-c2ccc(-c3ccc(Br)cc3)s2)cc1 | 30.4% | 13.8% | 36.5% | 19.8% | -1.55% | 4% |
| CC(C)NC(=O)CCSCCC(=O)NC(C)C | 3.6% | -10.7% | -3.75% | -6.8% | -17.9% | 10.1% |
| N=C(N)c1cc(Cl)c(OCc2ccccc2)c(Cl)c1 | 9.7% | -12.7% | 1.15% | -10.7% | 3.85% | 12.8% |
| CC(=O)/C(=C\c1ccc(C(F)(F)F)cc1)C(=O)CCN(C)C | 43.4% | 0.05% | 51.6% | 19.6% | 3.25% | 25.7% |
| Clc1ccccc1CSc1cnnc(SCc2ccccc2Cl)c1SCc1ccccc1Cl | -0.1% | 13.3% | 6.4% | 22.9% | 10.7% | 27.6% |
| CC1=C2C(C)CC3OC(=O)C(C)C3C(O)C2CC1=O (configuration not stated) | 5.8% | -7.5% | 1.2% | -40.8% | -8% | -5.75% |
| CCC(=O)Nc1cc(C)ccc1Cl | -3.95% | -7.9% | 3.2% | -52.9% | 5.9% | -0.6% |
| Nc1cc(C(Br)(Br)Br)nc2ccccc12 | 17.4% | 7.45% | 16.8% | -0.2% | -11% | 31.8% |
| COc1c2occc2c(Br)c2ccc(=O)oc12 | 13% | 0.35% | 19.4% | 7.45% | 51.8% | 8.6% |

| Structure (SMILES) | growth inhibition [1] | growth inhibition [2] | growth inhibition [3] | growth inhibition [4] | growth inhibition [5] | growth inhibition [6] |
| --- | --- | --- | --- | --- | --- | --- |
| CN(C)c1ccc(/C=C(/NC(=O)c2ccccc2)C(N)=O)cc1 | 13.9% | 4.55% | 8.95% | 8.1% | 7.6% | 5.1% |
| CCc1c(C)c2n(c1C)C(=O)C=C2N(CC)CC | -11.2% | -18.1% | -38.1% | -6.45% | -2% | -20.6% |
| O=C(c1nc2cc([N+](=O)[O-])ccc2[nH]c1=O)C(O)c1ccco1 (configuration not stated) | -8.65% | -25.4% | -25.2% | 13.9% | -35% | -6.35% |
| c1ccc(-c2nnn(-n3nnc(-c4ccccc4)n3)n2)cc1 | -13% | 12.3% | 10.9% | -5.55% | 1.3% | 25.5% |
| COCCOC(=O)CO | 4.35% | 3.85% | -4.7% | 2.25% | 7.8% | 5.5% |
| Cc1ccc(S(=O)(=O)CCS(C)(=O)=O)cc1 | -0.5% | 2.2% | 13.2% | 21.8% | -13.7% | -11.2% |
| COc1ccc2ccc3c4c(c(=O)[nH]c3c2n1)CCC4 | 44% | 28.8% | 33.7% | 2.55% | 9.95% | 30.9% |
| CCOC(=O)CC(=O)C1CCC2C3CC=C4CC(O)CCC4(C)C3CCC12C (configuration not stated) | 36.5% | 8.3% | 47.4% | 25.9% | 2.1% | 33.9% |
| Nc1ccc2[nH]cc(CCC(=O)O)c2c1 | -11.8% | -6.95% | -4.45% | -11.6% | -60.6% | 18.5% |
| CCc1c2c(nc3ccc(O)cc13)-c1cc3c(c(=O)n1C2)COC(=O)[C@]3(O)CC | 33.2% | -5.5% | -5.9% | 10.6% | 7.5% | -7.25% |
| CCOC(=O)CNc1c(OCc2ccccc2)c(=O)c1=O | -8.05% | -10.8% | -18.1% | -3.65% | -16.2% | 5.8% |
| CCCCC(O)(CC)CC | 3.3% | -23.9% | -3.6% | 5.5% | -16.4% | 15.2% |
| CCC(C(O)c1ccc(Cl)cc1)C(O)(C(F)(F)F)C(F)(F)F (configuration not stated) | 99.4% (active) | 99.5% (active) | 99.6% (active) | 99.5% (active) | 99.3% (active) | 99.4% (active) |
| CON(C)c1nc(N(C)C)nc(N(C)C)n1 | -1.65% | 11.6% | -6.25% | 3.7% | 1.8% | 0.9% |
| CN(C)CCSSCCN(C)C | -7.55% | -5.65% | -13.6% | -14.1% | -2.55% | -3.55% |
| Nc1ccc(C(=O)c2ccccc2)cc1Cl | 60.7% | 35% | 56.4% | 6.75% | 36.2% | 36.1% |
| O=C(N/N=C/c1ccc(Cl)cc1)c1cc(-c2ccccc2)nc2ccccc12 | 5.95% | 22.3% | 17.4% | 21.7% | 2% | -5.7% |
| O=C(O)C(O)(O)C(O)(O)C(=O)O | 6.35% | -22.6% | -4% | 4.85% | -5.85% | -10.4% |
| Cc1cc(Cl)nc(/N=C(\N)Nc2ccc(Cl)c(Cl)c2)n1 | -1.95% | 5.45% | -1.05% | -11.7% | 6.1% | 7.6% |
| COc1ccc(C(O)C(C)(C(=O)O)c2ccccc2)cc1 (configuration not stated) | 2.95% | 2.25% | 4.6% | -6.35% | -5.05% | 8.55% |
| N#C/C(=C\N1CC(=O)NC1=S)C(N)=O | -79.8% | -12.6% | -30.9% | -22.1% | -23.2% | -69.5% |
